Data on 210 variants can be found in the emibetuzumab library of Makowski et al. (2022).

B1: VH:VL chains; a variant is named by its letters at X, in order (parent)
chain 1: QVQLVQSGAEVKKPGASVKVSCKASGYTFTDYXMHWVRQAPGQGLEWMGXVNPNXXXTTYNQKFEGRVTMTTDTSTSTAYMELRSLRSDDTAVYYCARXNXLDXWGQGTTVTVSS
chain 2: DIQMTQSPSSLSASVGDRVTITCSVSSSVSSIYLHWYQQKPGKAPKLLIYSTSNLASGVPSRFSGSGSGTDFTLTISSLQPEDFATYYCQVYSGYPLTFGGGTKVEIK

The other results are listed elsewhere or left out. The true hit rate is not given.

Variants of B1 are the subject of this experiment. The experiment can be described thus: yeast display scFab, FACS + sequencing. The following applies: with MET. The essentials:
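A yeast surface library of scFab variants carrying heavy-chain CDR mutations went through two magnetic enrichment rounds on Protein A beads coated with HGFR-Fc, then FACS. For sorting, cells were labelled for 3 h at room temperature with 1 nM HGFR-Fc and anti-Myc in PBSB containing 1% milk, and the top 50% of antigen-positive cells were gated. Input and round-3 sorted populations were deep sequenced in two replicates. A sequence was called an antigen binder if it appeared in both antigen-positive samples and a non-binder if it appeared only in the input.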
Take DRGGDDVV: the antigen binding call is recorded as “no binding”.
Next, YRARSAGY: “binds”; YRTKGAVY: “binds”; YRARSAVY: “binds”.
Take YRTRSAVY: the antigen binding call is given as “binds”.
Take SEARSAVY: the antigen binding call is listed as “no binding”.
Next, DREEGAVY: “no binding”.
Regarding SEREADWF, the antigen binding call is recorded as “no binding”.
Next, VAGTGDWF: “no binding”; AETKGDGA: “no binding”; DGGRSAVF: “no binding”.
Under FREGSAVA stands “no binding”.
Consider FRRTDFVA, for which the antigen binding call is “no binding”.
For the variant DRRGDAVA, the antigen binding call is recorded as “no binding”.
Consider ARRGSDLA, for which the antigen binding call is listed as “no binding”.
For the variant FRRGSALA, the antigen binding call is on record as “binds”.
Consider FRRGSAVA, for which the antigen binding call is reported as “binds”.
Next, FRRGDAVA: “binds”; DGGTNDGA: “no binding”.
On to DAAGADWY, for which the antigen binding call is “no binding”.
For the variant YRAAGSWS, the antigen binding call is “binds”.
On to YRGRSSWS, for which the antigen binding call is on record as “binds”.
Next, YRKGGSWS: “binds”; AAAGGSWS: “no binding”.
For the variant DRKGGDWS, the antigen binding call was “no binding”.
Next, YRARGSWS: “binds”; VRTEDSWS: “no binding”.
As to VAEKGDGA, the antigen binding call was “no binding”.
Under YAEGGYGV chain 1 V68I stands “no binding”.
DTTGSDWY: the antigen binding call was “no binding”.
Next, VEGGGDVA: “no binding”; SEARSDWF: “no binding”; VAGTGDAA: “no binding”.
Next, SATTDSVD: “no binding”; YRAEGAWS: “binds”; VRAGGDVF: “no binding”.
Under YRARSAWS stands “binds”; under YRKKTDWS, “no binding”.
Take SEARSAWS: the antigen binding call was “no binding”.
Next, VEKGGDVS: “no binding”; YRARSSWS: “binds”; SEARSSWS: “no binding”.
Under VRARGDVS stands “binds”; under FAEGDDVA, “no binding”.
Next, ATTGGDGV: “no binding”.
With VGGTGSGY, the antigen binding call is listed as “no binding”.
VTEGGDVY: the antigen binding call is “no binding”.
As to VEKGGDAA, the antigen binding call was “no binding”.
Take VTERDDAV: the antigen binding call is “no binding”.
Next, YRARGAAS: “binds”.
Under VAATADSS stands “binds”.
Under DAATADSS stands “no binding”; under YRARGSVS, “binds”; under YAATADSS, “no binding”.
For the variant YRARGAVS, the antigen binding call is “binds”.
Turning to YAEESDGS, the antigen binding call is “no binding”.
Under STGEDDVY stands “no binding”; under DEEEGSAA, “no binding”.
YRARGAWS: the antigen binding call was “binds”.
Under YRARGAGS stands “binds”; under YKARGAWS, “binds”; under YEEGTDWY, “no binding”.
Consider DREEGDGV, for which the antigen binding call is “no binding”.
Next, DEAGTAVA: “no binding”; VKRGSSGD: “binds”; AKGTASGD: “no binding”.
Next, VRTGAVGD: “no binding”; VRAGDSLS: “no binding”.
In the case of VRGRDYGD, the antigen binding call is recorded as “no binding”.
Take VRGRAAGD: the antigen binding call is “binds”.
Regarding VERGGFGS, the antigen binding call is given as “no binding”.
On to ARRGGSGS, for which the antigen binding call is “no binding”.
Under VRRGGSGS stands “binds”; under VRGRSSGS, “binds”.
Under VKRRDSGD stands “no binding”.
As to VAGRSFGS, the antigen binding call is recorded as “no binding”.
Consider VEKEGDAD, for which the antigen binding call is given as “no binding”.
For the variant VKEKGDWV, the antigen binding call is given as “no binding”.
Next, DARGGDAA: “no binding”.
Take VAATASWV: the antigen binding call was “no binding”.
Next, SEARSDGS: “no binding”; VTGTGDAD: “no binding”; VRERGDGS: “no binding”.
On to VRERGDAS, for which the antigen binding call is “no binding”.
Under VRGRSAWS stands “binds”.
Next, DRGRDAWS: “no binding”; VRERGAGS: “binds”; VRRGGSGD: “binds”.
For VRTEDDWS, the antigen binding call is given as “no binding”.
Under VRAGGSGD stands “binds”; under SREAADWA, “no binding”; under SEARSDWA, “no binding”.
Regarding AARADSGY, the antigen binding call is on record as “no binding”.
Under VAATAAGA stands “no binding”.
DKTKGDWV: the antigen binding call is “no binding”.
Under VRRGSSGD stands “binds”.
Next, VRRGSAGD: “binds”; VRAGADGV: “no binding”; VRRGSAGS: “binds”.
Under VRAGDDGS stands “no binding”; under VTTKSAGD, “no binding”.
For the variant VRAGAAGS, the antigen binding call is listed as “binds”.
VEGTSSGD: the antigen binding call is given as “no binding”.
Next, VRAGAAGV: “no binding”; ARRGSAVS: “no binding”.
Under DKGEGAGV stands “no binding”; under STAESDVA, “no binding”.
Next, VRRGSASD: “binds”.
Take VRRAADSD: the antigen binding call is on record as “no binding”.
Next, VRRETVSD: “no binding”; YRRGGSGD: “binds”; SAGEGDVF: “no binding”.
In the case of DEGGTSAD, the antigen binding call is “no binding”.
For the variant DRGRGSAD, the antigen binding call is recorded as “binds”.
Under FTGRAAAV stands “no binding”; under FKGRGFVV, “no binding”; under VKAGASAD, “no binding”.
Next, VKGRGSAD: “binds”; FKGRGAAV: “binds”; VKEGGSAD: “no binding”.
Turning to FRGRASAD, the antigen binding call is reported as “binds”.
On to DTGTSAAF, for which the antigen binding call was “no binding”.
For STGEADAS, the antigen binding call was “no binding”.
Under YAEESDWV stands “no binding”; under ATGGAAGD, “no binding”.
Under VGGTSDGA stands “no binding”.
Regarding VKTKGVVD, the antigen binding call is recorded as “no binding”.
For VKGRGVVD, the antigen binding call is reported as “binds”.
Consider FAGRGSAD, for which the antigen binding call is given as “binds”.
Under FAGRGSSD stands “no binding”; under FTGRGSAD, “no binding”; under VAGRGVGD, “no binding”.
In the case of FKGRGAAD, the antigen binding call is listed as “binds”.
As for FKGRGSAD, the antigen binding call was “binds”.
For VAGGDDAV, the antigen binding call was “no binding”.
FAEGAAGD: the antigen binding call is listed as “no binding”.
Next, VGGTSSLD: “no binding”; DKRKGVSD chain 1 S88F: “no binding”.
Turning to ATGRADGV, the antigen binding call was “no binding”.
Next, FRGRGSAD: “binds”; AAGRSDLV chain 1 R67H: “no binding”; FAGRSDWV chain 1 R67H: “no binding”.
Next, YRTRDSLD: “binds”; FRTRDAGD: “binds”; YTTRDDSD: “no binding”.
Under SRTRDAGD stands “binds”.
As to SETTDAGD, the antigen binding call is “no binding”.
Under FRTRDVGF stands “no binding”; under SEGGDAGD, “no binding”.
As for YRTRDSVA, the antigen binding call is given as “binds”.
Under STEASYLS stands “no binding”; under VGRATVGS, “no binding”.
Next, FTRRSSLF chain 1 V111I: “no binding”; YRTRDSVD: “binds”.
On to FRTRDSLD, for which the antigen binding call is on record as “binds”.
Under FRTRDALD stands “binds”; under FTTRDDSD, “no binding”; under FRGRDFLD, “no binding”.
Under SARKGDVA stands “no binding”; under VTGTGDVY, “no binding”.
As for STGGDDGF, the antigen binding call is “no binding”.
On to YAGGDDAV, for which the antigen binding call is on record as “no binding”.
On to DTKAADGV, for which the antigen binding call is given as “no binding”.
Next, YREGDASD: “no binding”; YRGKDASD: “binds”; DRAGDASD: “no binding”.
Next, YRAGAASD: “binds”; YRAGSASD: “binds”; AARADDAA: “no binding”.
Next, SEARSDAA: “no binding”.
With YAGEGFGV, the antigen binding call was “no binding”.
For the variant VRERGASD, the antigen binding call is reported as “binds”.
Next, VRERGSWD: “binds”; VKAGGSLY: “binds”; VKAGGDVY: “no binding”.
On to VRERGAWD, for which the antigen binding call is recorded as “binds”.
Turning to VKKTGDLY, the antigen binding call is “no binding”.
Next, VTERGSLD: “no binding”.
On to VGGTSSSA, for which the antigen binding call is on record as “no binding”.
Under AGGTSYSV stands “no binding”; under SARADSGV, “no binding”; under VTGGDYAV, “no binding”.
Next, DEGTGAVA: “no binding”; VRKGGSVY: “no binding”; VRERGSLY: “binds”.
Under YRRGGSWD stands “binds”; under YRARSSWD, “binds”.
For YRARSSSD, the antigen binding call is “binds”.
In the case of SEARSSSD, the antigen binding call is reported as “no binding”.
For the variant YRARGSWD, the antigen binding call is “binds”.
Next, VAREDDLS: “no binding”; VEGGGDGA: “no binding”; ATGRADVY: “no binding”.
Under VEEASSWA stands “no binding”; under SGGGNDLA chain 1 R87K, “no binding”; under YRRGASWD, “binds”.
Next, YRRGDAWD: “binds”; YRAGDSWD: “binds”; DRAGDSWD: “no binding”.
For YAAGSSWD, the antigen binding call was “no binding”.
Next, YRAGSSWD: “binds”.
Next, DRAGDSWA: “no binding”; DETKGDWD: “no binding”; YRARGAWD: “binds”.
With YRRGDSWD, the antigen binding call is listed as “binds”.
With YEGAASWF, the antigen binding call was “no binding”.
Regarding YRAGGSWF, the antigen binding call was “binds”.
Next, YRAKGSWD: “binds”; VTGTGDWV: “no binding”; VEEEGSVV: “no binding”.
